Only some compounds are listed: those with a hit (about 1.1% of all), similar ones and a draw of the others.
RXFP1 antag: blocks the human relaxin receptor RXFP1 | 350,000 compounds, 0.59% hits | AID 1259400 | Q9HBX9 | activity change, negative = inhibition, % at 57.5 µM | HEK293-RXFP1, relaxin-stimulated cAMP HTRF, 30 min; hits give low values;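 active = activity change of -60% or lower, but not beyond a set lower limit; inconclusive = change between -60% and -40%, or beyond the set limit; inactive = change above -40%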; also: % is scaled to controls: 0 for no effect and ±100 for the full control effect
RXFP1 ag: agonists of human relaxin receptor RXFP1; Q9HBX9; 370,000 compounds, 0.3% hits; HEK293T-RXFP1 cAMP TR-FRET, 30 min; response scale: percent of porcine relaxin response, buffer zero; Potency, µM (series often up to 57.5 µM), inactives show top-dose activation, actives largely listed as activators; active = well fitted activation curve with a large enough effect; inconclusive = small, poorly fitted or top-dose-only effect; also: potency is read from the fitted curve at half-maximal effect; % is scaled to controls: 0 for no effect and ±100 for the full control effect; nearly all actives have a fitted effect of over 60% in size
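HEK293 cells stably expressing RXFP1, treated 30 min at 37C with compounds plus PDE4 inhibitor Ro 20174; cAMP measured by HTRF TR-FRET. Normalized to buffer and 29 nM porcine relaxin; EC50 by Hill fit.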
TRPV1 PAM: human TRPV1 potentiation; TRPV1-expressing cells, Fluo-8 calcium influx, capsaicin EC20 potentiation; potentiation, % at 8.33 µM; Q8NER1; AID 540277; 320,000 compounds, 0.02% hits; in the data active = potentiation above about 80%; inconclusive = between about 30% and that limit; also: 0% is about no effect
Target sequence (Q8NER1 whole entry, looked up): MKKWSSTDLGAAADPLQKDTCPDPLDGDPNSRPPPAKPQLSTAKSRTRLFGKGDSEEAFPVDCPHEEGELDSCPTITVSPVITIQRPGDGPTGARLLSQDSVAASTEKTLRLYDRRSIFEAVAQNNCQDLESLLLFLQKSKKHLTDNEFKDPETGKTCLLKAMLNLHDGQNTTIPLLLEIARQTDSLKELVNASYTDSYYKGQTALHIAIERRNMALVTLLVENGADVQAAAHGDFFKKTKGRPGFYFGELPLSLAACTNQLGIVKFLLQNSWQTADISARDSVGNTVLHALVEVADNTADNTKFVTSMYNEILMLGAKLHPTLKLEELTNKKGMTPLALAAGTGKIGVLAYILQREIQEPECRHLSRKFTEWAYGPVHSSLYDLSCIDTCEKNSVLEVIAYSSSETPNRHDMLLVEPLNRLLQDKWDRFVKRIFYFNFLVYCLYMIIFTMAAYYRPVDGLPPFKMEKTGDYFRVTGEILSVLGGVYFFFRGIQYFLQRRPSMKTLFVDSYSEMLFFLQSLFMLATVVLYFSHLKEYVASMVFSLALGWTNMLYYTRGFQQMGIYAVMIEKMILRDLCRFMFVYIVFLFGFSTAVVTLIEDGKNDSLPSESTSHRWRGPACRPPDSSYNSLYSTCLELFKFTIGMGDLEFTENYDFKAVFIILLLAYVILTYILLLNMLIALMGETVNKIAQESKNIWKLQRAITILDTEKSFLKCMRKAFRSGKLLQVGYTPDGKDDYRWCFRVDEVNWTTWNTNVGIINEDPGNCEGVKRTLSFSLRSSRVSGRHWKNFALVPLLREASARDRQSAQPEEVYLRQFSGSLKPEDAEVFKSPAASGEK
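Fluo-8 calcium influx in TRPV1-expressing cells, kinetic read (ex 480/em 520 nm). Compound added and read 3 min for agonist activity, followed by capsaicin at EC20 final and 2 min further read for enhancement.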
gsp antag: antagonizes gsp, the McCune-Albright syndrome mutation | gsp-mutant cells, cAMP HTRF, 30 min | Potency, µM (top dose mostly 76.9 µM), for the others: top-dose activity change, negative = inhibition, most hits filed as inhibitors | 340,000 compounds, 0.4% hits | AID 624288; calls by dose curve; cell line not stated here;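 also: intracellular cAMP measured with PDE inhibitor Ro 20-1724 present during compound exposure; potency is read from the fitted curve at half-maximal effect; % is scaled to controls: 0 for no effect and ±100 for the full control effect; nearly all actives have a fitted effect of over 65% in size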
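G418-selected cells were plated in DMEM/10% FBS for 16-24 h at 37C, then treated with compounds plus the PDE inhibitor […] (300 uM solution added) for 30 min at 37C. Intracellular cAMP was measured by HTRF after 30 min lysis at room temperature.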
gsp agonist: agonists of gsp mutant (McCune-Albright syndrome); gsp mutant cells, cAMP HTRF, 30 min; 340,000 compounds, 0.13% hits; AID 624287; Potency, µM (highest dose often 76.9 µM), for inactives: top-dose activation (cAMP increase), usual class: activators; active = well fitted activation curve with a large enough effect; inconclusive = small, poorly fitted or top-dose-only effect, or another doubt; inactive = no such curve, though single readings can be large or run the other way; cell line not stated here;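 also: phosphodiesterase inhibitor Ro 20-1724 added with compounds to block cAMP breakdown; potency is read from the fitted curve at half-maximal effect; nearly all actives have a fitted effect of over 60% in size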
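Cells in DMEM/10% FBS with G418 were pretreated with compounds in DMSO plus […] (300 uM stock) for 30 min at 37C. cAMP was measured by HTRF (cAMP-d2 plus anti-cAMP antibody-K) after 30 min at room temperature.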
TRPV1 agonist: activates the human vanilloid receptor TRPV1. TRPV1-expressing cells, Fluo-8 calcium influx, agonist mode. activation, % at 8.33 µM. 320,000 compounds, 0.19% hits; in the data active = activation above about 80%; inconclusive = between about 30% and that limit; also: 0% is about no effect
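Cells expressing TRPV1 were dye-loaded with Fluo-8 and read kinetically: 10 s baseline, 3 min after compound (agonist portion), then 2 min after EC20 capsaicin (allosteric enhancer portion). Calcium-bound dye fluorescence at 480/520 nm.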
An asterisk follows results filed as active; [ ] = another dose, or the depositor's remark.

For CCOc1cccc(-c2c(C(=O)N/N=C/c3ccsc3)nnn2-c2nonc2N)c1 the results were RXFP1 antag -61*, RXFP1 ag 0%, TRPV1 PAM -5, gsp antag -30%, gsp agonist 14% and TRPV1 agonist -1.
For O=C(NCc1ccncc1)C(=O)Nc1nc(C23CC4CC(CC(C4)C2)C3)cs1 the results were RXFP1 antag inconclusive, RXFP1 ag 1%, TRPV1 PAM -18, gsp antag 45µM*, gsp agonist -6% and TRPV1 agonist inconclusive.
Screening O=C(CN1C(=O)C2CCCCN2c2ccc(C(=O)N3CCCC3)cc21)NCc1ccccc1F (stereo not given) returned RXFP1 antag -3 and RXFP1 ag 1%.
COc1ccc(C(=O)NNC(=O)CN2CCN(c3nc(-c4ccccc4)cs3)CC2)cc1 was read as RXFP1 antag -8, RXFP1 ag 0%, TRPV1 PAM 12, gsp antag 3%, gsp agonist -28% and TRPV1 agonist -4.
For CC(c1nnnn1C(C)(C)C)N(Cc1cccnc1)Cc1ccccc1Cl (stereo not given) the results were RXFP1 antag 3, RXFP1 ag 0%, TRPV1 PAM -5, gsp antag 40µM*, gsp agonist -27% and TRPV1 agonist 15.
For C/[N+]([O-])=C\c1cccc(OCCN2CCN(c3ncc(C(F)(F)F)cc3Cl)CC2)c1 the results were RXFP1 antag -30, RXFP1 ag -2%, TRPV1 PAM -7, gsp antag 5%, gsp agonist inconclusive and TRPV1 agonist 20.
For CCOC(=O)N1CCN(C(=O)CSc2ccc3nnc(CCNC(=O)c4ccccc4)n3n2)CC1 the results were RXFP1 antag -6, RXFP1 ag inconclusive, TRPV1 PAM -7, gsp antag 10%, gsp agonist 13µM* and TRPV1 agonist 3.
`CCn1c(N2CCN(S(=O)(=O)c3ccc(Cl)cc3)CC2)nc2ccccc21` gave RXFP1 antag -20, RXFP1 ag -1%, TRPV1 PAM -5, gsp antag 32µM*, gsp agonist -8%[15.4 µM] and TRPV1 agonist 4.
Screening Cc1cc(C)c(C(=O)N2CCCC(N3CCN(c4cccc(C(F)(F)F)c4)CC3)C2)o1 (stereo not given) returned RXFP1 antag -20, RXFP1 ag 1%, TRPV1 PAM 1, gsp antag 50µM*, gsp agonist inconclusive and TRPV1 agonist 13.
For CC(C)(C)C(=O)Nc1scc(-c2ccc(-c3ccccc3)cc2)c1C(=O)O the results were RXFP1 antag -2, RXFP1 ag 4%, TRPV1 PAM 16, gsp antag 35µM*, gsp agonist -79% and TRPV1 agonist -1.
CC(=O)c1ccc(N2CCN(CC(O)COC(c3ccccc3)c3ccccc3)CC2)cc1 (stereo not given) was read as RXFP1 antag -79*, RXFP1 ag -3%, TRPV1 PAM 27, gsp antag -20%, gsp agonist inconclusive and TRPV1 agonist -5.
`COc1ccc(S(=O)(=O)Nc2ccccc2C(=O)Nc2nc(-c3ccc(F)cc3)cs2)cc1OC` gave RXFP1 antag -28, RXFP1 ag 4%, TRPV1 PAM 7, gsp antag 35µM*, gsp agonist -6%[15.4 µM] and TRPV1 agonist 2.
Screening Cc1ccc(SCc2c(C(=O)N/N=C/c3ccccc3)nnn2-c2nonc2N)cc1 returned RXFP1 antag -32, RXFP1 ag -3%, TRPV1 PAM 5, gsp antag -31%, gsp agonist 9%[15.4 µM] and TRPV1 agonist inconclusive.
Screening c1ccc(-c2nnnn2-c2ccccc2)cc1 returned RXFP1 antag 3, RXFP1 ag 1%, TRPV1 PAM -7, gsp antag -12%, gsp agonist 11% and TRPV1 agonist -4.
`Cc1ccc(NC(=O)CCc2nc3ccccc3c(=O)[nH]2)cc1S(=O)(=O)N1CCOCC1` gave RXFP1 antag 4, RXFP1 ag 1%, TRPV1 PAM -5, gsp antag -16%, gsp agonist 3%[15.4 µM] and TRPV1 agonist 12.
For CCN(C[C@H]1N[C@@](Cc2ccccc2)(C(=O)OC)[C@H]2C(=O)N(C)C(=O)[C@@H]12)S(=O)(=O)c1ccc(C(C)(C)C)cc1 the results were gsp antag -8%.
`CCO[C@@H]1OC(C(=O)O)=C[C@H](c2ccc(Br)cc2)[C@H]1CCCO` gave RXFP1 ag 0%, TRPV1 PAM 17, gsp antag 4%, gsp agonist -45% and TRPV1 agonist 4.
Screening O=C1CC[C@@H](O)CCN1CC[C@H](Sc1ccccc1)c1ccccc1 returned RXFP1 ag -1%, TRPV1 PAM -29, gsp antag -18% and TRPV1 agonist inconclusive.
`COc1ccc(NC(=O)CC2C(=O)N(c3ccc(OC)cc3)C(=O)N2CCC2=CCCCC2)cc1` (stereo not given) gave RXFP1 ag 1%.
For O=c1cc(-c2ccccc2)[nH]n1-c1nc2ccccc2[nH]1 the results were RXFP1 antag -76*, RXFP1 ag -2%, TRPV1 PAM 14, gsp antag -13%, gsp agonist -4% and TRPV1 agonist -2.
`CCc1nc2sc3c(c2c(=S)[nH]1)CC(C)(C)OC3` gave RXFP1 antag -66*, RXFP1 ag 20%, TRPV1 PAM -14, gsp antag -6%, gsp agonist inconclusive and TRPV1 agonist 7.
Screening C=CCOc1c(Br)cc(CNc2ccc(NC(=O)CCC)cc2)cc1OCC returned RXFP1 antag -25, RXFP1 ag 1%, TRPV1 PAM 4, gsp antag -11%, gsp agonist -22% and TRPV1 agonist -3.
`CC(C)(C)c1ccc(NC(=O)COC(=O)C2CCCC2)cc1` gave RXFP1 antag 3, RXFP1 ag -1%, TRPV1 PAM -11, gsp antag 7%, gsp agonist 16% and TRPV1 agonist inconclusive.
O=C1Cc2c(-c3ccccc3)cc(-c3cccc(Cl)c3)nc2-c2ccccc2N1 was read as RXFP1 antag 7, gsp antag -5% and gsp agonist 25%.
CCCCNC(=S)N1CCN(C(c2ccccc2)c2ccccc2)CC1 was read as RXFP1 antag -4, RXFP1 ag 0%, TRPV1 PAM 7, gsp agonist 11%[15.4 µM] and TRPV1 agonist 81*.
Screening COc1cc(CNCCO)cc(Br)c1OCc1ccccc1Cl returned RXFP1 antag -76*, RXFP1 ag 0%, TRPV1 PAM -8, gsp antag 25%, gsp agonist -13% and TRPV1 agonist 22.
`CC1CCCN(C(=O)COC(=O)CNC(=O)c2sc3ccccc3c2Cl)C1` (stereo not given) gave RXFP1 antag 3, RXFP1 ag inconclusive, TRPV1 PAM 7, gsp antag 8%, gsp agonist 32µM* and TRPV1 agonist 1.

Assay outcomes (PubChem)
